Compound activity as filed in PubChem.
NR3A LBD binder: modulates the human NR3A ligand-binding domain. actives 2.5% (n = 340,000). AID 1259313. NR3A LBD differential scanning fluorimetry, Tm shift; 0% = protein alone, 100% = glycine-bound protein. Tm shift relative to glycine control, % at 25 µM;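 active means melting temperature shift of at least 10% of the positive control shift, at one fixed dose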
MPTP inh: inhibitors of mitochondrial permeability transition pore; isolated mouse mitochondria, Ca2+ swelling absorbance, 30 min; inhibition, % at 10 µM; actives 1.4% (n = 360,000); AID 602449;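 active means inhibition of 50% or more, scaled per plate between neutral and stimulator controls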
Myeloid diff 2: myeloid differentiation induction; ER-HoxA9 myeloid progenitors, lysozyme-GFP differentiation, flow cytometry; calls only at 10 µM; actives 1% (n = 360,000); AID 624256;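 active means normalized GFP-positive differentiation at or above the plate's own cutoff, the solvent-only control mean plus 3 SD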;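 further: cells exposed to compound for four days before flow analysis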
rCAG binder: binds r(CAG) RNA repeats; actives 1.3% (n = 370,000); inhibition, % at 3 µM; AID 651821; r(CAG) RNA repeat, TO-PRO-1 dye displacement fluorescence;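 active means inhibition above the plate cutoff, the mean of all test compounds on that plate plus 3 SD, cut at about 35% in these data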;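 further: higher means more dye released from RNA so lower well fluorescence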
FAS-TE inh: blocks the thioesterase domain of human fatty acid synthase; P49327; recombinant FAS-TE, OMFH fluorogenic substrate, fluorescence endpoint; inhibition, % at 15 µM; actives 0.67% (n = 360,000);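 active means compounds whose normalised, plate-corrected inhibition of enzyme fluorescence in the single-dose primary screen is 50% or more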
Of the large screens only hits and unclear results are named; the others gave an inactive call. Hits are enriched below; roughly 5.7% of the tested compounds scored in any of these assays.

COc1ccc(-c2cc(C(=O)NN=Cc3ccccc3[N+](=O)[O-])[nH]n2)cc1	none (no result: NR3A LBD binder, MPTP inh, Myeloid diff 2, FAS-TE inh)
COc1ccc(NC(=O)Nc2nnc(-c3ccccc3SCc3ccccc3)s2)cc1	NR3A LBD binder 21.8
N#CCSc1nnc(CNc2cccc(Cl)c2)o1	NR3A LBD binder 14
COc1ccc2c(C)cc(SCc3c(C)noc3C)nc2c1	Myeloid diff 2 active
CCNC(=O)Nc1ccc2c(c1)C(=O)N(C)[C@H]1CC[C@@H](CC(=O)OC)O[C@H]1CO2	none (no result: NR3A LBD binder, MPTP inh, Myeloid diff 2, FAS-TE inh)
COC(=O)[C@]12C[C@H](CC(=O)N3CCC(c4ccccc4)CC3)C(=O)N(CCc3ccc(OC)c(OC)c3)C1=C[C@H](COCc1ccccc1)O[C@@H]2C	none (no result: NR3A LBD binder, MPTP inh, Myeloid diff 2, FAS-TE inh)
COc1cc(C(=O)Nc2ccc3c(c2)Cc2cc(NC(=O)c4cc(OC)c(OC)c(OC)c4)ccc2-3)cc(OC)c1OC	NR3A LBD binder 24
COc1ccc(S[C@]2(C(=O)N3CCCC3)CC(=O)N(C(=O)Nc3ccc(C)c(Cl)c3)[C@@H]2c2ccc(OC)cc2)cc1	none (no result: NR3A LBD binder, MPTP inh, Myeloid diff 2, FAS-TE inh)
CCCCCc1cccc2[nH]cc(-c3ccccc3)c12	none (no result: NR3A LBD binder, MPTP inh, Myeloid diff 2, FAS-TE inh)
COc1cccc(CNC(=S)OC2CCC23CCC(c2ccccc2)CC3)c1 (stereo not given)	none (no result: NR3A LBD binder, MPTP inh, Myeloid diff 2, FAS-TE inh)
O=C1CC(N(Cc2cccs2)C(=O)Nc2ccccc2)C(=O)N1c1ccc(Cl)cc1 (stereo not given)	NR3A LBD binder 14.0
COc1ccc(Cl)cc1NC(=O)c1nnn(CC(=O)Nc2ccc3c(c2)OCO3)c1N	NR3A LBD binder 20, Myeloid diff 2 inconclusive
COc1ccc([N+](=O)[O-])cc1NC(=O)C1CCCCC1C(=O)O (stereo not given)	NR3A LBD binder 18
O=C(NCc1ccc(F)cc1F)[C@@H]1CCCN1C(=O)[C@@H]1CCCN1C(=O)c1ccc(Cl)cc1	none (no result: NR3A LBD binder)
COc1ccc(CN(C(=S)Nc2ccccc2)C2CC(=O)N(c3ccccc3)C2=O)cc1 (stereo not given)	NR3A LBD binder 37.4
CCCc1c(Cc2cccc(F)c2)ncn1Cc1cccc(-c2ccccc2)c1	Myeloid diff 2 active (no result: NR3A LBD binder, FAS-TE inh)
Cc1ccccc1NC(=O)CN1C(=O)S/C(=C\c2ccc(-c3cc(C(=O)O)ccc3C)o2)C1=O	none
Cc1cc2c(nc1C)CCCN2S(=O)(=O)c1ccc(C(F)(F)F)cc1	none (no result: NR3A LBD binder, MPTP inh, Myeloid diff 2, FAS-TE inh)
O=C(/C=C/c1cccc(Cl)c1)Nn1c(-c2cccs2)nc2ccccc2c1=O	NR3A LBD binder 17
CCc1nnc(NS(=O)(=O)c2ccc(NC(=O)c3ccccc3)cc2)s1	none
Cc1ccc(C(=O)OCC(=O)c2ccccc2)cc1	NR3A LBD binder 18.8
COc1cccc(CN(CC2CCCO2)S(=O)(=O)c2ccc(-n3cnnn3)c(OC)c2)c1 (stereo not given)	NR3A LBD binder 10
COC(=O)c1cc2sc(Cl)cc2n1CC(=O)Nc1cccc(SC)c1	NR3A LBD binder 15
COc1ccc(CC(=O)N(Cc2ccccc2)c2ccccc2C(=O)Nc2cc(OC)ccc2OC)cc1	none (no result: NR3A LBD binder, MPTP inh, Myeloid diff 2, FAS-TE inh)
COc1ccc(-c2cc(=O)c3cc(C)ccc3[nH]2)cc1	none
CCOC(=O)c1sc(NC(=O)c2ccc(Cl)s2)cc1C	NR3A LBD binder 18.4
CCCCOc1ccc(S(=O)(=O)Nc2ccc(NC(C)=O)cc2)cc1	Myeloid diff 2 active
COc1ccc(S(=O)(=O)N2CCOC2CNC(=O)C(=O)NCc2ccccc2OC)cc1 (stereo not given)	none
CC(=O)Nc1cccc(-c2nc3ccccc3s2)c1	none
COc1ccc2nc(NC(=O)c3ccccc3C(=O)O)sc2c1	none
CC(Cc1ccc(O)c(O)c1)C(C)Cc1ccc(O)c(O)c1 (stereo not given)	NR3A LBD binder 24 (no result: MPTP inh, Myeloid diff 2, rCAG binder, FAS-TE inh)
COc1ccc([C@@H]2[C@@H]3C(=O)N(C(C)(C)C)C(=O)[C@@H]3[C@]3(Cc4ccccc4)C(=O)N(c4ccccc4)C(=O)N23)cc1	none
O=C(Oc1ccc(-c2csnn2)cc1)c1cccs1	NR3A LBD binder 29.1
CN1CCN(S(=O)(=O)c2ccc(C(F)(F)F)cc2)C(c2ccccc2)C1 (stereo not given)	none
O=C(Cc1c[nH]c2ccccc12)Nc1ccc(Nc2cccnc2)c(-c2ccc(OC(F)(F)F)cc2)c1	none (no result: NR3A LBD binder, MPTP inh, Myeloid diff 2, FAS-TE inh)
COc1cccc(CN(CCC(C)C)S(=O)(=O)c2cc(Br)ccc2Br)c1	NR3A LBD binder 15.4 (no result: Myeloid diff 2)
CC(=O)O[C@H]1C[C@@H](n2cnc3c(Cl)ncnc32)[C@@H]2OC(C)(C)O[C@@H]21	none (no result: NR3A LBD binder, MPTP inh, Myeloid diff 2, FAS-TE inh)
Nc1c(C(=O)N/N=C/c2ccccc2)cnn1-c1ccccc1	NR3A LBD binder 15
Cc1ccc(S(=O)(=O)N2[C@@H](c3ccc(Cl)cc3)C(C(=O)OC(C)(C)C)=CC[C@H]2c2ccc(Cl)c(Cl)c2)cc1	none (no result: NR3A LBD binder)
O=c1c(Cl)c(N/N=C/c2ccc(Br)cc2)cnn1-c1ccccc1	NR3A LBD binder 13
O=[N+]([O-])c1cc([N+](=O)[O-])c(Oc2ccc(Cl)c3cccnc23)cc1NN1CCCCC1	Myeloid diff 2 active
CC(/C=N/NC(=O)c1ccc(Br)cc1)=C\c1ccccc1	NR3A LBD binder 23.3
CCN(CC)C(=O)Cn1c(=O)c2ccccc2n2c(=S)sc(-c3cccc(C)c3)c12	Myeloid diff 2 active
CC(C)COc1ccc(C(=O)Nc2ccc([N+](=O)[O-])cc2)cc1	none (no result: rCAG binder)
